Entries with a potency or affinity are not part of this list. Inconclusive results are not listed. A number with no mark means an inactive call. The source made the active and inactive calls. No rule for the calls is given here.
Assay: growth inhibition of resistant C. albicans, dose response, CaCi-8, fluconazole, Alamar Blue, dry powder (AID 488807)
Conditions: C. albicans CaCi-8 + fluconazole, 48 h; series mostly up to 26 µM

| SMILES | outcome | activity change, negative = inhibition |
| --- | --- | --- |
| O=C(Cn1c2ccccc2c2nc3n(c(=O)c21)CCCS3)c1ccc(F)cc1 | inactive |  |
| O=C(Cn1nc(-c2ccccc2)c2ccccc21)N1CCc2ccccc2C1 | inactive |  |
| O=C(Cn1nc(-c2ccccc2)c2ccccc21)NCc1ccc(Cl)cc1 | inactive |  |
| COc1ccc2c(c1)c1nc3n(c(=O)c1n2CC(=O)N1CCC(Cc2ccccc2)CC1)CCS3 | inactive |  |
| O=C(Cn1c2ccccc2c2nc3n(c(=O)c21)CCS3)NCCc1ccc(Cl)cc1 | inactive |  |
| Cc1nn(S(C)(=O)=O)c2ccccc12 | inactive |  |
| O=C(c1ccc(Cl)cc1)N1CCN(c2cc(C(F)(F)F)nc3ccccc23)CC1 | inactive |  |
| O=S(=O)(c1ccc(Cl)cc1)N1CCN(c2ccnc3cc(Cl)ccc23)CC1 | inactive |  |
| CCCNC(=O)Cn1nc(-c2ccccc2)c2cc(Cl)ccc21 | inactive |  |
| O=C(O)c1nn(Cc2ccc(Cl)cc2)c2ccccc12 | inactive |  |
| COc1ccc(OC)c2c(C)cc(N3CCN(C(=O)c4ccc(Cl)cc4)CC3)nc12 | inactive |  |
| CCOC(=O)c1c2ccccc2nn1Cc1ccc(Cl)cc1 | inactive |  |
| O=C(Cn1nc(-c2ccccc2)c2cc(Cl)ccc21)N1CCOCC1 | inactive |  |
| CCCNC(=O)Cn1nc(-c2ccccc2)c2ccccc21 | inactive |  |
| COc1ccc2c(c1)c1nc3n(c(=O)c1n2CC(=O)N1CCC(C)CC1)CCS3 |  | 13% [at 2.6 µM] |
| CCOC(=O)c1nn(Cc2ccc(Cl)cc2)c2ccccc12 | inactive |  |
| c1ccc(-c2n[nH]c3ccccc23)cc1 | inactive |  |
| COC(=O)Cn1nc(C)c2ccccc21 | inactive |  |
| O=C(Cn1nc(C(=O)N2CCCCC2)c2ccccc21)N1CCOCC1 | inactive |  |

Source: PubChem BioAssay AID488807 (Broad Institute, 2010)
